# Only some compounds are listed: those with a hit (about 3% of all), similar ones and a draw of the others.
# Rv3671c inh – Rv3671c (M. tuberculosis) protease inhibition | inhibition, % at 5.96 µM | 320,000 tested, 0.048% active | AID 2606; in the data active = inhibition above about 38%;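 note: extracellular domain of Rv3671c used as enzyme; 0% = enzyme with DMSO and 100% = no enzyme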
# Target sequence (P9WHR9 whole entry, looked up, the tested form may be a part): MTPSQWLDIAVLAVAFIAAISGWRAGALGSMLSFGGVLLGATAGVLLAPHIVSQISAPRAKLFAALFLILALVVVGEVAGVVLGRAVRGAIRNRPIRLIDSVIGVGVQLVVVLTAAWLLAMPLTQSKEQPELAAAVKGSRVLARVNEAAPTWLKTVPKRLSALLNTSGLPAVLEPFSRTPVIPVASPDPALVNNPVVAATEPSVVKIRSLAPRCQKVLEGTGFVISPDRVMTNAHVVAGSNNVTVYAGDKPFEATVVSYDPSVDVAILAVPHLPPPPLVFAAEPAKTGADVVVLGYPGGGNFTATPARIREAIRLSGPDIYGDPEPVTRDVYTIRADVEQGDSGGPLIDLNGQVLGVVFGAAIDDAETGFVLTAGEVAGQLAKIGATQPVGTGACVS
# Mtb FBA inh – inhibits M. tuberculosis FBA enzyme | inhibition, % at 1 µM | AID 588726 | purified M. tuberculosis FBA, fluorescence read-out | P9WQA3 | 360,000 tested, 2.3% active; in the data active = inhibition above about 27%;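 note: 0% = vehicle and 100% = reference inhibitor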
# BioA inh – BioA (M. tuberculosis) enzyme inhibition; purified M. tuberculosis BioA enzyme, plate reader; inhibition, % at 9.99 µM; 360,000 tested, 0.096% active; AID 602481; in the data active = inhibition above about 40%
# FadD28 binding – blocks FadD28 binding to the bisubstrate probe; fluorescence polarization; inhibition, % at 12.5 µM; 360,000 tested, 0.22% active; in the data active = inhibition above about 8.5%, passing the limit was not always enough
# GDH-TPI counter – counter-screen for M. tuberculosis FBA inhibitors: GDH-TPI coupled enzymes; GDH-TPI coupled enzyme counterscreen, NADH absorbance; inhibition, % at 4.8 µM; AID 588335; 360,000 tested, 1.2% active; in the data active = inhibition above about 30%;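 note: 0% = DMSO wells and 100% = wells lacking the enzyme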
# Starred values were filed as active, the others as inactive; / = no result shown; + = active, no number.
SMILES,Rv3671c inh,Mtb FBA inh,BioA inh,FadD28 binding,GDH-TPI counter
COc1ccc(N2C(=O)c3ccccc3NC2c2ccc(OC)c(CSc3ccccn3)c2)cc1 (stereo unspecified),2,22,0,-2,11
C/C(=N\NC(=O)c1ccc(NS(=O)(=O)c2cccs2)cc1)c1ccncc1,-1,1,/,0,32*
Cc1c(Br)c(O)c(Br)c(O)c1/C=N/n1c(-c2ccccc2)n[nH]c1=S,-7,3,6,21*,19
C(=N\N1CCOCC1)/c1nc(-c2ccccc2)n2ccccc12,-7,1,/,-1,34*
COc1cc(=O)n(C)c2cc(N(C)C)ccc12,2,156*,0,-1,33*
CCCc1cc(=O)oc2c3c(cc(OCC(=O)N4CCC[C@H]4C(=O)O)c12)OC(C)(C)CC3,-11,+,1,-1,25
CCN1CCN(S(=O)(=O)c2ccc(Cl)c(C(=O)NC3CC3)c2)CC1,3,0,5,-2,10
Cn1c(C(=O)NCc2ccccn2)cc2c(=O)n3ccccc3nc21,-7,196*,/,-1,27
O=C(C[C@H]1CC[C@H]2[C@@H](COC[C@@H](O)CN2C(=O)c2ccccc2)O1)NCCCN1CCOCC1,/,/,-1,/,/
O=C(CSc1nc(-c2ccco2)cc(C(F)(F)F)n1)N1CCN(c2ccc(Cl)cc2)CC1,-7,0,0,-1,15
O=C(Nc1ccc(-c2nc3ccccc3[nH]2)cc1)c1ccco1,-16,-1,1,-20,42*
COc1ccc(O)c(C(=O)CC(=O)c2cccnc2)c1,/,115*,28,-1,18
COc1ccc(NC(=O)N2C[C@@H](O)COC[C@H]3O[C@@H](CC(=O)NCc4ccccc4OC)CC[C@@H]32)cc1,/,/,-2,/,/
CCCCc1cc(=O)oc2cc(C)cc(OCC(=O)N3CCC(C(N)=O)CC3)c12,1,18,0,-4,11
CNc1nc(N)c([N+](=O)[O-])c(NCc2ccccc2)n1,5,-2,-1,-5,42*
Cc1ccc(/C=N/NC(=O)c2ccc(C(=O)N/N=C/c3ccc(C)s3)o2)s1,0,1,-1,-2,68*
CCCN(C)C[C@H]1Oc2cc(C#CCC3CCCC3)ccc2S(=O)(=O)N([C@@H](C)CO)C[C@H]1C,/,/,4,/,/
CN1c2ccccc2C(O)=C(C(=O)Nc2ccccc2)S1(=O)=O,7,7,-2,-1,9
Nc1nc(NC(=O)/C=C\C(=O)O)nn1-c1ccccc1,-2,2,/,0,2
COc1cccc(C2C3=C(CCCC3=O)Nc3[nH]n(-c4ccccc4)c(=O)c32)c1 (stereo unspecified),-1,0,/,-3,21
O=C(N/N=C/c1ccc([N+](=O)[O-])cc1)c1cc(C2CC2)nc2ccccc12,-2,-5,-2,-2,33*
C[C@@H](NC(=O)C[C@@H]1C=C[C@H](NC(=O)Cc2ccccn2)[C@H](CO)O1)c1ccccc1,/,/,-3,/,/
CCCNC(=O)N1C[C@H]2[C@@H](c3ccccc31)[C@H](CO)N2CC1CCCC1,/,/,1,/,/
CC(=O)Oc1cc2oc(=O)cc(C)c2cc1Cl,-6,+,-1,-1,11
Cc1noc(C)c1NC(=O)N(C)C[C@H]1OCc2ccccc2-c2c(n(C)c3ccccc23)C(=O)N([C@H](C)CO)C[C@H]1C,/,/,2,/,/
SMILES,Rv3671c inh,Mtb FBA inh,BioA inh,FadD28 binding,GDH-TPI counter
CC(C)NC(=O)N(C)C[C@@H]1OCCCC[C@H](C)Oc2ccc(NS(=O)(=O)c3ccc(Cl)cc3)cc2C(=O)N([C@H](C)CO)C[C@@H]1C,/,/,2,/,/
O=C(CSc1ccsc1[N+](=O)[O-])NCCc1ccccc1,-10,+,-1,-2,4
c1ccc(N/N=C2\CCCc3ccccc32)nc1,-8,-4,1,1,32*
COc1ccc(Cl)cc1NC(=O)CCn1cnc2ccccc2c1=O,3,49*,1,-3,-4
O=C(NCC[C@H]1CC[C@@H](NC(=O)C2CC2)[C@H](CO)O1)c1cc(Cl)cc(Cl)c1,/,/,1,/,/
CC(=O)c1ccc(N2CCN(C(=O)c3cc(-c4cccnc4)nc4ccc(Br)cc34)CC2)cc1,3,1,2,-2,46*
Fc1ccc(Nc2c(-c3ccco3)nc3ccccn23)cc1,9,133*,/,0,4
CCCNC(=O)N(C)C[C@@H]1Oc2ncc(C#C[C@@H](C)O)cc2C(=O)N([C@@H](C)CO)C[C@H]1C,/,/,0,/,/
COc1cc(-c2cc(C(=O)O)c3cc4c(cc3n2)OCCO4)cc(OC)c1OC,2,-3,1,-2,20
CCCn1c(=N)c(C(=O)NCC2CCCO2)cc2c(=O)n3cccc(C)c3nc21 (stereo unspecified),-7,+,0,-1,15
COc1ccc(C2CC(=O)Oc3c(C(C)C)ccc(C)c32)cc1 (stereo unspecified),/,3,1,8.8*,-2
O=C(OCC(=O)N1CCN(C(=O)COC(=O)c2ccccc2NCCO)CC1)c1ccccc1NCCO,/,162*,-3,-2,8
CCOC(=O)c1oc2nc(CC(C)C)c3c(c2c1N)CCCC3,-1,137*,0,-3,0
O=C(Nc1cccc(/C=C/c2nc3ccccc3c(=O)[nH]2)c1)c1ccccc1Cl,-104,-2,-3,0,49*
Cc1cc2c(c(=O)n1Cc1ccc3c(c1)OCO3)C(c1cccnc1)C(C#N)=C(N)O2 (stereo unspecified),-4,0,4,-4,-5
COc1cc(/C=N/NC(=O)c2cccnc2)cc(Br)c1O,-3,2,4,-2,44*
COc1ccc(C(=O)Nc2ccc3c(c2)OC[C@@H](C)NC[C@@H](C)[C@H](OC)CN(C)C3=O)cc1,/,/,-1,/,/
O=C(N/N=C/c1ccc2c(c1)OCO2)c1ccc(NC(=O)c2ccccc2Cl)cc1,-40,2,-3,-3,35*
COc1ccccc1-c1cc(C(=O)N/N=C/c2ccc(C)o2)c2ccccc2n1,/,0,-1,2,49*
CNC(=S)N(C)CCc1cc2c(c(OC)c1C=C1C(=O)NC(=O)NC1=O)OCO2,6,-1,0,-4,38*
O=C(NCCO)c1cccc(-c2cnc3cccnn23)c1,/,156*,-2,1,14
COc1ccc(/C=C(/NC(=O)c2ccccc2)C(=O)N/N=C/c2ccncc2)cc1,-4,2,/,-2,35*
Cc1ccc(S(=O)(=O)N(C)C[C@H]2OCCCC[C@H](C)Oc3ccc(NC(=O)c4ccncc4)cc3C(=O)N([C@@H](C)CO)C[C@@H]2C)cc1,/,/,-1,/,/
O=C(NCCCN1CCOCC1)c1sc2cc(Cl)ccc2c1Cl,4,0,/,0,2
C/C(=N\Nc1nc2ccccc2[nH]1)c1cc2ccccc2o1,11,4,/,1,33*
Cc1c(OCC(=O)N2CCC(C(=O)O)CC2)ccc2c3c(c(=O)oc12)CCC3,11,15,1,-1,25
